High-throughput results (PubChem BioAssay)
ERK EGF inh = EGF-driven ERK pathway inhibition | HEK293-V1b, EGF-stimulated phospho-ERK AlphaScreen | Potency, µM (series often up to 11.5 µM), for the others: at the highest dose activity change, negative = inhibition, actives largely listed as inhibitors | 130,000 compounds, 0.41% hits; active = well fitted inhibition curve with a large enough effect;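 note: plate controls were stimulated vehicle wells for no effect and unstimulated vehicle basal for full effect; nearly all actives have a fitted effect of over 55% in size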
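Compounds are titrated over HEK293-V1b cells kept overnight in 1% FBS. After 30 min at 37C, EGF (25 nM final) triggers ERK phosphorylation for 5 min, measured by AlphaScreen in lysates.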
* = called active by the depositor; [ ] = another dose, or the depositor's remark. This excerpt belongs to a sample that is enriched for hits. Potency is the fitted concentration of half-maximal effect.

Screening Cc1cc(N/N=C2\CC(C)CC(C)(C)C2)nc2ccccc12 (stereo not drawn) returned ERK EGF inh -5%.
CCCCCCCCCCCCCCCC(=O)OCC(COP(=O)(O)O)OC(=O)CCCCCCCCCCCCCCC (stereo not drawn) was read as ERK EGF inh -5%.
C#CCn1cc(/C=N/Nc2nc3ccccc3[nH]2)c2ccccc21 was read as ERK EGF inh 25µM*.
For CC(C)OCCCNC(=S)NNC(=O)C(c1ccccc1)c1ccccc1 the results were ERK EGF inh -20%.
Screening CC1(C)S[C@H]2[C@@H](NC(=O)C(N)c3ccccc3)C(=O)N2[C@H]1C(=O)O (stereo partly drawn) returned ERK EGF inh 0%.
CCCCCCCCCCCCC(=O)N1CCCC[C@H]1CNC(=O)[C@@H](N)CCCCN was read as ERK EGF inh 1%.
CC(/C=C/c1ccccc1)=N/NC(=O)C(O)c1ccccc1 (stereo not drawn) was read as ERK EGF inh 6%.
Screening Cc1ccc2cc(CCNC(=O)c3cc4ccccc4o3)c(=O)[nH]c2c1C returned ERK EGF inh 32µM*.
COc1ccc2[nH]cc(CCNc3ncnc4ccc(-c5ccccc5C#N)cc34)c2c1 was read as ERK EGF inh 33%.
CC(=O)/C(=N/Nc1ccccc1[N+](=O)[O-])N1CCCc2ccccc21 was read as ERK EGF inh 13µM*.
For C[C@@H]1OC(OC2CC[C@@]3(C)C(CC[C@@]4(C)C3CC=C3C5CC(C)(C)CC[C@]5(C(=O)OC5OCC(O)[C@@H](O)[C@@H]5OC5O[C@@H](C)[C@H](O[C@H]6OC(CO)C(O)C(O)C6O)C(O)C5O)C(O)C[C@@]34C)C2(C)C)C(O)C(O)[C@H]1OC1OCC(O)C(O)[C@H]1O (stereo partly drawn) the results were ERK EGF inh 14µM*.
`COc1ccc(-c2csc(NC(=O)c3ccoc3C)n2)cc1` gave ERK EGF inh 16µM*.
For C[C@H](NC(=O)c1[nH]cnc1C(=O)Nc1ccc(CNC(=O)OC(C)(C)C)cc1)C(=O)OCc1ccccc1 the results were ERK EGF inh 32µM*.
Screening CCOC(=O)c1cccc(NC(=O)/C=C/c2ccc([N+](=O)[O-])cc2)c1 returned ERK EGF inh 32µM*.
CCCCNc1nc(C)nc2c1nc(-c1ccccc1)n2CCN1CCCC1 was read as ERK EGF inh -16%.
Screening O=C(CSc1cccc[n+]1[O-])Nc1ccc(C(F)(F)F)cc1[N+](=O)[O-] returned ERK EGF inh 3%.
O=S(c1ccccc1)c1ccc2nnnn2n1 (stereo not drawn) was read as ERK EGF inh -13%.
For c1cncc(CNc2ncnc3sc4c(c23)CCCC4)c1 the results were ERK EGF inh -11%.
Screening c1cc2c(cc1C1CCCCC1)c1c3n2CCCNC3CCC1 (stereo not drawn) returned ERK EGF inh 28µM*.
For O=c1cc(-c2ccccc2F)oc2ccccc12 the results were ERK EGF inh 12%.
For COC(CNC(=O)C(C)n1nc(C)c2ccccc21)OC (stereo not drawn) the results were ERK EGF inh 3%.
For C=C(C)C(=O)C1CCCCC1 the results were ERK EGF inh -12%.
COC(=O)C1CC1C(NC(=O)[C@H]1CCCCN1)c1ccccc1 (stereo partly drawn) was read as ERK EGF inh 7%.
COc1ccc(-c2csc(NC(=O)c3ccc(S(C)(=O)=O)cc3)n2)cc1 was read as ERK EGF inh -10%.
For Cc1cc(C)nc(Sc2ncnc3sc4c(c23)CCC4)n1 the results were ERK EGF inh 3%.
`C=CC(C)(C)c1[nH]c2ccccc2c1C1=C(O)C(=O)C(c2c[nH]c3c(CC=C(C)C)cccc23)=C(O)C1=O` gave ERK EGF inh -11%.
Screening COc1ccc(NC(=O)N2CCCC3(CCN(C(=O)c4ccncc4)CC3)C2)cc1 returned ERK EGF inh 8%.
For O=S(=O)(CCc1ccccc1)c1nnnn1-c1ccccc1 the results were ERK EGF inh 1%.
COc1c(-c2coc3cc4c(cc3c2=O)CC(OC(C)=O)C(C)(C)O4)ccc2c1C=CC(C)(C)O2 (stereo not drawn) was read as ERK EGF inh 47%.
CC(=O)NC1C(OCCOc2ccc(Cl)cc2Cl)OC(COC(C)=O)C(OC(C)=O)C1OC(C)=O (stereo not drawn) was read as ERK EGF inh -8%[57.5 µM].
`CC1CCC(C(C)C)C(OC(=O)C2=C3c4ccccc4S(=O)(=O)N3CC2)C1` (stereo not drawn) gave ERK EGF inh 3%.
For COc1ccccc1CN1CC[C@@]2(CCCN(C(=O)c3cc(C(F)(F)F)cc(C(F)(F)F)c3)C2)C1 the results were ERK EGF inh -5%.
Screening CCOC(=O)C(=O)c1c(C)cc2ccccn12 returned ERK EGF inh -6%.
Screening O=C1C=C(O)c2cccc(O)c2C1=O returned ERK EGF inh -16%[57.5 µM].
For COc1ccc(-c2csc(NC(=O)c3ccccc3C(=O)O)n2)cc1 the results were ERK EGF inh 5%.
Screening NNC(=O)c1ccc(COc2cccc3cccnc23)cc1 returned ERK EGF inh -2%.
Screening Cc1nc(NCCO)c2nc(-c3ccccc3)n(CCCN(C)C)c2n1 returned ERK EGF inh 11%.
For Cc1cn(C2OC(COC(=O)c3ccccc3)C(OC(=O)c3ccccc3)C2OC(=O)c2ccccc2)c(=O)[nH]c1=O (stereo not drawn) the results were ERK EGF inh 8%.
`COC(=O)NC(c1ccc2c(c1)OCO2)C(C(=O)OC)C(=O)OC` (stereo not drawn) gave ERK EGF inh -19%.
For Nc1[nH]n(-c2ccccc2)c(=O)c1N=Nc1ccc2c(c1)OCO2 the results were ERK EGF inh 22µM*.
COCCn1c(=O)c(-c2ccc(Cl)cc2)nc2cncnc21 was read as ERK EGF inh 1%.
For Cc1cc(CNC(=O)[C@H](C)[C@H]2C[C@]2(C)[C@H](NC(=O)OCc2ccccc2)c2ccccc2)nn1C the results were ERK EGF inh 2%.
For COc1cc(OC)c(-c2c3cc(O)c(=O)cc-3oc3cc(O)c(O)cc23)cc1OC the results were ERK EGF inh 16µM*.
CC(C)C[C@@H](CC(=O)N[C@@H](CCCN)CC(=O)N[C@@H]1CCCC[C@H]1C(=O)N[C@H](CC(=O)N[C@@H](CCC(=O)O)CC(=O)O)CC(C)C)NC(=O)[C@@H]1CCCC[C@H]1N was read as ERK EGF inh -5%.
COC(=O)C1(C(=O)OC)CC2=C[C@H](CC2=O)Cc2ccccc2[C@@H]1C[N+](=O)[O-] was read as ERK EGF inh -11%.
C#Cc1cccc(NC(=O)CSc2nnc(-c3ccc(C(F)(F)F)cn3)o2)c1 was read as ERK EGF inh 1%[57.5 µM].
Screening CC(C)[C@@H](CC(=O)N[C@@H]1CCCC[C@H]1C(=O)N[C@H](CC(=O)N[C@@H](CCC(=O)O)CC(=O)O)Cc1ccccc1)NC(=O)C[C@H](CO)NC(=O)[C@@H]1CNCC[C@H]1N returned ERK EGF inh -1%.
Screening COc1ccccc1C(=O)/C=C/c1ccc(N2CCCCC2)c([N+](=O)[O-])c1 returned ERK EGF inh 16µM*.
`Cc1nnc(SCC(=O)c2ccccc2F)n1Cc1ccccc1` gave ERK EGF inh -6%[57.5 µM].
`CCCN1C(=O)/C(=C/c2ccncc2)SC1=S` gave ERK EGF inh 2%.
Screening Cc1nnc(SCc2nc3scc(-c4ccccc4)c3c(=O)[nH]2)s1 returned ERK EGF inh -5%[57.5 µM].
`C=C(C[C@]1(C(=O)OC)CC2(CC=C(C)C)C(=O)C(C(=O)CC(C)C)=C(O)C(CC=C(C)C)(C1)C2=O)C(=O)OC` (stereo partly drawn) gave ERK EGF inh -15%.
For O=C(O)c1ccc(/C=N/N2CCN(Cc3ccc(Cl)cc3)CC2)cc1 the results were ERK EGF inh -1%.
Screening COc1cccc(-n2c(SCC(=O)N3CCCCC3)nc3c([nH]c4ccccc43)c2=O)c1 returned ERK EGF inh -7%[57.5 µM].
`COC(CNC(=O)c1cccnc1)OC` gave ERK EGF inh 1%.
